According to PubChem BioAssay (Tox21):
Where “and” joins values, the source holds several entries; their conditions need not be identical. Equal values may be shown once. Records with an inconclusive call do not appear. A call without a number means that no potency is given here. More than one record can exist for a structure, and the calls need not agree. Calls of active or inactive are those of the source. Unless noted, calls follow the shape of the dose curve; as a rule, active = well fitted curve in the direction sought with a large enough effect in the repeat runs; inconclusive = weak or mixed curves; inactive = no such curve, though single readings can be large; an effect the other way counts as inactive or inconclusive.

Experiments:
[1] = Caspase-3/7 induction in HepG2 cells by small molecules, qHTS assay (AID 1346978); also: nearly all actives have a fitted effect of over 15% in size
Method in brief: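 Wild-type HepG2 cells (2,000/well) were settled 5 h at 37 C, 5% CO2, then exposed to compounds in DMSO for 17 h. Caspase-3/7 activity was read by luminescence 30 min after adding Caspase-Glo 3/7 reagent at room temperature.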

[2] = Caspase-3/7 induction in CHO-K1 cells by small molecules, qHTS cell viability counter screen (AID 1346979); also: nearly all actives have a fitted effect of over 35% in size; also: potency is read from the fitted curve at half-maximal effect
Method in brief: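 Multiplexed with Caspase-Glo 3/7 in CHO-K1 cells, this counter screen added CellTiter-Fluor after 16hr of compound exposure and recorded fluorescence 1hr later.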

[3] = Caspase-3/7 induction in CHO-K1 cells by small molecules, qHTS assay (AID 1346980); also: nearly all actives have a fitted effect of over 15% in size
Method in brief: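 Wild-type cells were seeded at 1,500 per well and settled 5 hr at 37 C, 5% CO2, then exposed to DMSO-dissolved compounds for 17 hr. Caspase-Glo 3/7 reagent was added, and luminescence was read after 30min at room temperature.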

[4] = Caspase-3/7 induction in HepG2 cells by small molecules, qHTS cell viability counter screen (AID 1346981); also: series mostly up to about 92 µM; nearly all actives have a fitted effect of over 30% in size
Method in brief: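 Viability determined by CellTiter-Fluor fluorescence in HepG2 wells also used for the luminescent Caspase-Glo 3/7 read. Compounds were present for 16 hr at 37 C, 5% CO2 before reagent addition.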

[5] = molecular target: Nuclear receptor subfamily 1 group I member 2 (Homo sapiens) (UniProt O75469); experiment: Human pregnane X receptor (PXR) small molecule agonists, qHTS assay (AID 1346982); also: nearly all actives have a fitted effect of over 35% in size; also: potency is read from the fitted curve at half-maximal effect
Method in brief: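 Compound-induced hPXR transactivation of a CYP3A4 luciferase reporter was scored in HepG2 PXR-Luc cells over 24 hr at 37 C, 5% CO2, by luminescence.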

[6] = molecular target: Acetylcholinesterase (Homo sapiens) (UniProt P22303); experiment: Acetylcholinesterase (AChE) small molecule antagonists: colormetric cell-based qHTS assay (AID 1347395; calls by dose curve; also: nearly all actives have a fitted effect of over 30% in size)
Method in brief: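 In this cell-based qHTS, attached SH-SY5Y cells were treated with test chemicals for 30 min, after which acetylthiocholine hydrolysis was followed by DTNB colour development over 90 min at 37 C.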

[7] = molecular target: Acetylcholinesterase (Homo sapiens) (UniProt P22303); experiment: Acetylcholinesterase (AChE) small molecule antagonists: enzyme-based qHTS assay (AID 1347397; calls by dose curve; also: nearly all actives have a fitted effect of over 55% in size); settings: Potency: AChE enzyme activity inhibition; outcome: AChE enzyme activity inhibition
Method in brief: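 Human recombinant acetylcholinesterase; substrate acetylthiocholine; thiocholine quantified with DTNB (colorimetric). Compound preincubation 30 min RT; reaction 10 min RT.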

[8] = molecular target: Acetylcholinesterase (Homo sapiens) (UniProt P22303); experiment: Acetylcholinesterase (AChE) small molecule antagonists: fluorescence cell-based qHTS assay (AID 1347398; calls by dose curve; also: nearly all actives have a fitted effect of over 50% in size); settings: Potency: AChE activity; outcome: AChE activity
Method in brief: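 Thiocholine generated from acetylthiocholine by SH-SY5Y cell AChE is detected with Thiolite Green (Ex/Em 490/520 nm) after 40 min at room temperature, following 30 min compound pretreatment at 37 C.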

[9] = molecular target: Acetylcholinesterase (Homo sapiens) (UniProt P22303); experiment: Acetylcholinesterase (AChE) small molecule antagonists: enzyme-based qHTS assay with human liver microsomes (AID 1347399; calls by dose curve; also: nearly all actives have a fitted effect of over 60% in size); settings: Potency: qHTS inhibition; outcome: qHTS inhibition
Method in brief: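 Recombinant human AChE (50 mU/mL in the enzyme mix) and human liver microsomes (0.25 mg/mL final) were preincubated with compound and NADPH (0.25 mg/mL final) for 30 min at 37 C. Acetylthiocholine/DTNB was then added; thiocholine was read colorimetrically after 10 min at room temperature.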

[10] = molecular target: Cytochrome P450 2D6 (Homo sapiens) (UniProt P10635); experiment: Cytochrome P450 Family 2 Subfamily D Member 6 (CYP2D6) small molecule antagonists: luciferase reporter qHTS assay (AID 1671196); also: nearly all actives have a fitted effect of over 50% in size; also: potency is read from the fitted curve at half-maximal effect
Method in brief: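 Each well received CYP2D6 with its proluciferin substrate and chemical, sat 10 min, then got NADPH regeneration solution for 1 h at room temperature. Luminescence in RLU served as the activity measure.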

[11] = molecular target: Cytochrome P450 2C19 (Homo sapiens) (UniProt P33261); experiment: Cytochrome P450 Family 2 Subfamily C Member 19 (CYP2C19) small molecule antagonists: luciferase reporter qHTS assay (AID 1671197); also: nearly all actives have a fitted effect of over 65% in size; also: potency is read from the fitted curve at half-maximal effect
Method in brief: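 Relative luminescence units recorded 20 min after the detection reagent stopped a 1 h, 37C CYP2C19 reaction on proluciferin substrate, which was started by NADPH regeneration following 10 min room-temperature compound preincubation; ketoconazole positive control.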

[12] = molecular target: Cytochrome P450 2C9 (Homo sapiens) (UniProt P11712); experiment: Cytochrome P450 Family 2 Subfamily C Member 9 (CYP2C9) small molecule antagonists: luciferase reporter qHTS assay (AID 1671198); also: nearly all actives have a fitted effect of over 50% in size; also: potency is read from the fitted curve at half-maximal effect
Method in brief: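 CYP2C9 activity was measured with a P450-Glo proluciferin substrate. Enzyme–substrate mix was held with compound for 10 min at room temperature, then NADPH regeneration solution was added for 1 h at 37C. Luciferin product was read as luminescence.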

[13] = molecular target: Cytochrome P450 3A4 (Homo sapiens) (UniProt P08684); experiment: Cytochrome P450 Family 3 Subfamily A Member 4 (CYP3A4) small molecule antagonists: luciferase reporter qHTS assay (AID 1671201); also: nearly all actives have a fitted effect of over 50% in size; also: potency is read from the fitted curve at half-maximal effect
Method in brief: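 Room-temperature assay throughout: 10 min compound–enzyme/substrate preincubation, 1 h reaction after NADPH regeneration solution, 20 min detection. Luciferin formed from proluciferin substrate is quantified by luminescence.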

[14] = molecular target: Nuclear receptor subfamily 1 group I member 2 (Rattus norvegicus) (UniProt Q9R1A7); experiment: Rat pregnane X receptor (rPXR) activation by small molecules, qHTS assay (AID 1346983); settings: rPXR luciferase reporter cells, One-Glo luminescence, 24 h; stronger effect = higher value; also: nearly all actives have a fitted effect of over 20% in size
Method in brief: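 Cell-based rPXR luciferase reporter assay, 2,000 cells per well, rested 5hr at 37 C before compound addition in DMSO, then 24 hr at 37 C. One-Glo reagent was added and luminescence read after 30 min at room temperature.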

[15] = molecular target: Nuclear receptor subfamily 1 group I member 2 (Homo sapiens) (UniProt O75469); experiment: CYP3A4 induction through human pregnane X receptor (PXR) by small molecules, qHTS assay (AID 1346984); also: nearly all actives have a fitted effect of over 40% in size
Method in brief: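 Readings come from a luciferase reporter: DPX-2 cells, which are HepG2 cotransfected with PXR and a CYP3A4-promoter construct, were exposed to test compounds for 24 h at 37C before One-Glo detection.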

[16] = molecular target: Nuclear receptor subfamily 1 group I member 2 (Homo sapiens) (UniProt O75469); experiment: Human pregnane X receptor (PXR) activation by small molecules, qHTS assay (AID 1346985); also: nearly all actives have a fitted effect of over 40% in size
Method in brief: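 DPX-2 cells (HepG2 co-transfected with a PXR response element and a CYP3A4-promoter luciferase construct) were seeded at 2,000 per well, rested 5 hr at 37C, then exposed to DMSO-dissolved compounds for 24 hr. Activation was read as luciferase luminescence.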

[17] = molecular target: Voltage-gated inwardly rectifying potassium channel KCNH2 (Homo sapiens) (UniProt Q12809); experiment: Human Ether-a-go-go-Related Gene (hERG) channel small molecule antagonists: fluorescence cell-based qHTS assay (AID 1671200); also: nearly all actives have a fitted effect of over 50% in size; also: potency is read from the fitted curve at half-maximal effect
Method in brief: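 Cell line hERG-U2OS; dye FluxOR II, 1 h RT dark; Tl+ stimulus; ex 480/em 540 nm, read each second for 2 min.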

[18] = molecular target: Cytochrome P450 1A2 (Homo sapiens) (UniProt P05177); experiment: Cytochrome P450 Family 1 Subfamily A Member 2 (CYP1A2) small molecule antagonists: luciferase reporter qHTS assay (AID 1671199); also: nearly all actives have a fitted effect of over 50% in size; also: potency is read from the fitted curve at half-maximal effect
Method in brief: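 Enzymatic CYP1A2 assay, human, luminescent: 10 min compound–enzyme–substrate preincubation, 1 h NADPH-dependent turnover, 20 min detection step, room temperature throughout. Reduced light indicates lower CYP1A2 activity.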

Sequence of Cytochrome P450 2C9 (Homo sapiens) (P11712 whole entry, looked up): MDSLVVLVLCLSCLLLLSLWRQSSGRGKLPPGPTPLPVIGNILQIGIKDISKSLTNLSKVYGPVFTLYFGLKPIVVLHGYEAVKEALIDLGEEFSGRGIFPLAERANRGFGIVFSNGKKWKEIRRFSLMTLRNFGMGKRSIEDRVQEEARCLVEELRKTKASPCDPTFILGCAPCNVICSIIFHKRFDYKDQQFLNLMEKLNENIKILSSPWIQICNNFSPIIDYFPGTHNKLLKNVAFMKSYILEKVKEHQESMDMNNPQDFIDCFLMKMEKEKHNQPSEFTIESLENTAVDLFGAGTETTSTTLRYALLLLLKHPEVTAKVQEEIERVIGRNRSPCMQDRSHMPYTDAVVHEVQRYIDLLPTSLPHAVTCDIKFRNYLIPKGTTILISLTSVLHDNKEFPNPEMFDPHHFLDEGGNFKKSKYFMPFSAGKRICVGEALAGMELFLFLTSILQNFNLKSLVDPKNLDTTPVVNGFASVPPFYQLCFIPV
Sequence of Voltage-gated inwardly rectifying potassium channel KCNH2 (Homo sapiens) (Q12809 whole entry, looked up): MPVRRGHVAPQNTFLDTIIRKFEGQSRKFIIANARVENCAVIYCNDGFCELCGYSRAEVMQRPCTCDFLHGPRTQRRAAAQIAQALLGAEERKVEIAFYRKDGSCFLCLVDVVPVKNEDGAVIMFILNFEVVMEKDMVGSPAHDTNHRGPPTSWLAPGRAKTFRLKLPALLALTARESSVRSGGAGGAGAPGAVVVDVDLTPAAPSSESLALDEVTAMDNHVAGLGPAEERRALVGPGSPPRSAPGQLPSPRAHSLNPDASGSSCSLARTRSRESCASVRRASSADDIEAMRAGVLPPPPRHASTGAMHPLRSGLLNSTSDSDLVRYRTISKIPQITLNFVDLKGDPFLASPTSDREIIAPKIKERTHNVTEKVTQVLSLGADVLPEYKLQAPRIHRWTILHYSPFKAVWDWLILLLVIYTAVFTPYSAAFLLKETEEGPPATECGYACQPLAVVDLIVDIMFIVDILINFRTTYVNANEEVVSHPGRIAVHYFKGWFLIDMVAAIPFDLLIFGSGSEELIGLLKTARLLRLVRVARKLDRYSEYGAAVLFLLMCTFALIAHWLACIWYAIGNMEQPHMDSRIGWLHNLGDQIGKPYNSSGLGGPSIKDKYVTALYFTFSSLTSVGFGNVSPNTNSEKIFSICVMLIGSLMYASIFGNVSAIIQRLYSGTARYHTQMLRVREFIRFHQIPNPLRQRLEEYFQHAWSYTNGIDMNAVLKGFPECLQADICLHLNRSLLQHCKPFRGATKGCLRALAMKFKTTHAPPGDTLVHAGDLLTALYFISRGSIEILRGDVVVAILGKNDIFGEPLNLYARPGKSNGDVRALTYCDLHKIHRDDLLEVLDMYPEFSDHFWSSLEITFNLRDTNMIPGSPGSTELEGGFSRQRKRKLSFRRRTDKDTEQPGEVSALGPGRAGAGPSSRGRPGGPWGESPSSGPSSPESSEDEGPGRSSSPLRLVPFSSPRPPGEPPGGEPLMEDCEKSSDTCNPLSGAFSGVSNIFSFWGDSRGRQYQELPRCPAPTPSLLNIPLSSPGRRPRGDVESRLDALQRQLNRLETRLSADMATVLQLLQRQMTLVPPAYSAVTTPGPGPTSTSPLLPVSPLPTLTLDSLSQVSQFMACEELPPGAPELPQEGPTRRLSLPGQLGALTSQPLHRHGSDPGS
Sequence of Nuclear receptor subfamily 1 group I member 2 (Homo sapiens) (O75469 whole entry, looked up): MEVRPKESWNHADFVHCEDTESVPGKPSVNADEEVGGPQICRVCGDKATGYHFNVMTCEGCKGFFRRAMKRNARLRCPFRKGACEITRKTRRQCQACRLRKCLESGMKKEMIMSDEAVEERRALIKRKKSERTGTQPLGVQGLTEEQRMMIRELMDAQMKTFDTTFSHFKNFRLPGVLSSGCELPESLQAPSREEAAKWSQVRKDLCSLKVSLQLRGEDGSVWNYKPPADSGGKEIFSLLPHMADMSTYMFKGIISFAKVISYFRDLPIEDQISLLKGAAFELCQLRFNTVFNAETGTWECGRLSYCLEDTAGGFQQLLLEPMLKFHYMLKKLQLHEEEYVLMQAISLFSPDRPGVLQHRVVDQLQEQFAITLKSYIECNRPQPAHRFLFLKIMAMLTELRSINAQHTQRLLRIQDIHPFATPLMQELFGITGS
Sequence of Cytochrome P450 2C19 (Homo sapiens) (P33261 whole entry, looked up): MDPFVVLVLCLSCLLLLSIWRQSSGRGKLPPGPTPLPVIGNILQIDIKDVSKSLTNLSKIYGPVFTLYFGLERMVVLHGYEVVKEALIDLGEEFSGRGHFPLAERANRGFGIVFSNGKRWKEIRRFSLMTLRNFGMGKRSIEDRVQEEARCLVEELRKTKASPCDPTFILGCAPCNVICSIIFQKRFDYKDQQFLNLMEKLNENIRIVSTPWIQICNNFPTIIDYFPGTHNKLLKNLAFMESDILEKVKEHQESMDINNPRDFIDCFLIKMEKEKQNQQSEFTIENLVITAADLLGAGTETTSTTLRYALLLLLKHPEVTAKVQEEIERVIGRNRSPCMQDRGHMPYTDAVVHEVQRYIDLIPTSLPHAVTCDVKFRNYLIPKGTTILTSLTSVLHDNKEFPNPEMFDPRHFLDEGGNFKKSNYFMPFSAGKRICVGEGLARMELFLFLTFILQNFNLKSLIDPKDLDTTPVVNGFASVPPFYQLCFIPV
Sequence of Cytochrome P450 3A4 (Homo sapiens) (P08684 whole entry, looked up): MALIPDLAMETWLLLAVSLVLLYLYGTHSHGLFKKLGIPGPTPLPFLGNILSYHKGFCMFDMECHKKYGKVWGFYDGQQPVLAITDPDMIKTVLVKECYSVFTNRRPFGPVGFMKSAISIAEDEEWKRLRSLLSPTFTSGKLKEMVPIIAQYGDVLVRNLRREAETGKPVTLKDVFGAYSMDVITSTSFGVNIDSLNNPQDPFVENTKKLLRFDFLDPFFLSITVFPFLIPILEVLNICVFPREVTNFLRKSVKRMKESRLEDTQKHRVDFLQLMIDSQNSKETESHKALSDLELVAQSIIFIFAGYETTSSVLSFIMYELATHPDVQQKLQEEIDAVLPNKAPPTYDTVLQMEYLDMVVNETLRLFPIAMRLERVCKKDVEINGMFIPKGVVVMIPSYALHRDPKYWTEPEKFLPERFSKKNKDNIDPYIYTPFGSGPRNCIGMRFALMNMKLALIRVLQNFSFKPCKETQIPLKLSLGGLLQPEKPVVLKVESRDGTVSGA
Sequence of Nuclear receptor subfamily 1 group I member 2 (Rattus norvegicus) (Q9R1A7 whole entry, looked up): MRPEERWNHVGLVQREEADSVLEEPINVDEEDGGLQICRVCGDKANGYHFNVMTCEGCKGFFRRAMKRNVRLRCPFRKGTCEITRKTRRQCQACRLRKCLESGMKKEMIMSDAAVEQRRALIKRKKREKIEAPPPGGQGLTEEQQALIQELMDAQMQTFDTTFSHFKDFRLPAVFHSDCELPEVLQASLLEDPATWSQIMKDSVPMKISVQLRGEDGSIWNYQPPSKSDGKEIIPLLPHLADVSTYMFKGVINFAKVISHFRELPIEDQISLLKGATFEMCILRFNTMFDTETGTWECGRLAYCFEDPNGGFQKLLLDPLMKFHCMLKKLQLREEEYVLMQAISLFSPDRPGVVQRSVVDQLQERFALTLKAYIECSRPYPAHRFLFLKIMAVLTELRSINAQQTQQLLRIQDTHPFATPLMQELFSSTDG
Sequence of Acetylcholinesterase (Homo sapiens) (P22303 whole entry, looked up): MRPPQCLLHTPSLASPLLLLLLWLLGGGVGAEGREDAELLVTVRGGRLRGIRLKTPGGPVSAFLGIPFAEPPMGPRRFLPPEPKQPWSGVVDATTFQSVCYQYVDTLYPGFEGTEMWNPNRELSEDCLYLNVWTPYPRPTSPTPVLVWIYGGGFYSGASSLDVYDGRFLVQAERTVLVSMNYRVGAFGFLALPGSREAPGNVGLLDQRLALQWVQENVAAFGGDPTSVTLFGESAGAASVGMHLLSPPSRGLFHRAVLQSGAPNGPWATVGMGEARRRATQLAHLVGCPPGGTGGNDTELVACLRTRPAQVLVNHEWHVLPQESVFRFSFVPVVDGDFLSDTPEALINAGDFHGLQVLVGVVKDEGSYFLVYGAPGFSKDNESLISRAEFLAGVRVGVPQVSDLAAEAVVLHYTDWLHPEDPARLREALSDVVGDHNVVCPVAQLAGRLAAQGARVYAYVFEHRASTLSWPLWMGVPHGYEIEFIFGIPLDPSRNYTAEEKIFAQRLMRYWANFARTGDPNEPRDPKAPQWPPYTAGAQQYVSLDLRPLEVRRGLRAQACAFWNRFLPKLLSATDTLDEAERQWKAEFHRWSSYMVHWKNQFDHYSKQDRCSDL
Sequence of Cytochrome P450 1A2 (Homo sapiens) (P05177 whole entry, looked up): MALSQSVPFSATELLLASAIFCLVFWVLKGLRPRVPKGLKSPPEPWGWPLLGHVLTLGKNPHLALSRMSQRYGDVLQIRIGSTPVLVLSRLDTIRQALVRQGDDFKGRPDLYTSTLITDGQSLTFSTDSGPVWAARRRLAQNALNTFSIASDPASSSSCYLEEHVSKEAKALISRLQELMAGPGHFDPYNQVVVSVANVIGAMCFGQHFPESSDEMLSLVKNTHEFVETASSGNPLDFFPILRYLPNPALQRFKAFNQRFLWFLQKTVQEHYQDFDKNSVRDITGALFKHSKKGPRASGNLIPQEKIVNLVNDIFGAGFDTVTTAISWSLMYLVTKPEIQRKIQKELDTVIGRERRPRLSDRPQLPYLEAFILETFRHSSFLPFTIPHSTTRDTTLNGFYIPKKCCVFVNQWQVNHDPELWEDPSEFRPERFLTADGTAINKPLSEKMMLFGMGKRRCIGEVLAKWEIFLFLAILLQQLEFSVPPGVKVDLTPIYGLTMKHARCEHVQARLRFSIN

SMILES	outcome [1]	Potency [2]	outcome [3]	Potency [4]	Potency [5]	Potency [6]	Potency [7]	Potency [8]	Potency [9]	Potency [10]	Potency [11]	Potency [12]	Potency [13]	max activation [14]	Potency [15]	Potency [16]	Potency [17]	Potency [18]
COC[C@@H](NC(C)=O)C(=O)NCc1ccccc1	inactive	inactive	inactive	inactive	inactive	inactive	inactive	inactive	inactive	inactive	inactive	inactive	inactive					
NC(=O)OCCCc1ccccc1	inactive	inactive	inactive	inactive		inactive	inactive	inactive	inactive	inactive	inactive	inactive	inactive	-3.96% (inactive)	inactive	inactive	inactive	
C=C(Cl)CSC(=S)N(CC)CC	inactive	inactive	inactive	inactive	inactive		inactive	inactive	inactive	inactive	34.7 µM (active)	38.9 µM (active)						9.77 µM (active)
COc1cccc([C@@]2(O)CCCC[C@@H]2CN(C)C)c1	inactive	inactive	inactive	inactive			inactive	inactive	inactive		inactive	inactive	inactive	-2.97% (inactive)	inactive	inactive	inactive	
CC(C)(C)c1cc(O)ccc1O	inactive	43.3 µM (active) and 61.1 µM (active)	inactive	inactive			inactive		inactive	63.3 µM (active) and inactive	39.9 µM (active) and 56.4 µM (active)	31.7 µM (active)	inactive	-1.85% (inactive)			inactive	
COC(=O)[C@@H](N)CCCN/C(N)=N/[N+](=O)[O-]	inactive	inactive	inactive	inactive			inactive	inactive	inactive	inactive	inactive			0.511% (inactive)			inactive	inactive
C[N+]1(C)CCCCC1	inactive	inactive	inactive	inactive	inactive					inactive	inactive		inactive				inactive	
O=C(O)C(Cl)Br (stereo unspecified)	inactive	inactive	inactive	inactive	inactive	inactive		inactive	inactive		inactive	inactive	inactive				inactive	
CCOC(=O)C(Cl)Cc1cc(-n2nc(C)n(C(F)F)c2=O)c(F)cc1Cl (stereo unspecified)	inactive	inactive	inactive	inactive	inactive		inactive		inactive		5.64 µM (active)	7.1 µM (active)	35.6 µM (active)				24.5 µM (active)	28.3 µM (active)
COC(=O)c1ccccc1CS(=O)(=O)NC(=O)Nc1nc(OC)cc(OC)n1	inactive	inactive	inactive	inactive	34.4 µM (active)	inactive		inactive	inactive	inactive		inactive	inactive				inactive	
CC(C)(C)C(=O)Cl	inactive	inactive	inactive	inactive	inactive		inactive	inactive	inactive	inactive	inactive	inactive	inactive				inactive	inactive
O=CCCl	inactive	inactive	inactive	inactive	inactive	inactive		inactive	inactive	inactive	inactive		inactive					
CN(C)C(=O)Oc1cc(OC(=O)N(C)C)cc(C(O)CNC(C)(C)C)c1 (stereo unspecified)	inactive	inactive	inactive	inactive		inactive	inactive	inactive	inactive	4.9 µM (active)	inactive	inactive	inactive	-1.43% (inactive)	inactive	inactive	inactive	inactive
